Consider 15 compounds from PubChem BioAssay.

In test [1] the target is Cell division control protein 42 homolog (Homo sapiens) (UniProt P60953). As to the kind of experiment: inhibition of fluorescent GTP binding to constitutively active Cdc42 – biochemical, multiplex bead flow cytometry, Bodipy-FL-GTP, dose response (AID 1333;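 active = fitted half-maximal concentration within the tested dose range, moderate curve steepness, a statistically real signal drop, and little compound fluorescence or tag-binding interference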). In general terms: Flow cytometry measures light scatter and fluorescence of single cells or particles in a stream.
Test [2] has the same target. As to the kind of experiment: inhibition of fluorescent GTP binding to wildtype Cdc42 – biochemical, multiplex bead flow cytometry, Bodipy-FL-GTP, dose response (AID 1334;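 active = fitted half-maximal concentration within the tested range, moderate curve steepness, significant signal drop, and little compound fluorescence or bead-linkage interference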). As to conditions: bead-based flow cytometry, Bodipy-FL-GTP binding to GST-Cdc42; at 100 µM (top of the series) unless noted.
Test [3] has as its target GTPase HRas (Homo sapiens) (UniProt P01112). As to the kind of experiment: Ras wt fluorescent GTP loading blockade – biochemical, wildtype, multiplex bead flow cytometry, dose response (AID 1335). The conditions noted are these: bead-based flow cytometry, Bodipy-GTP binding to GST-Ras; at 100 µM (top of the series) unless noted.
For test [4], the system named is Ras-related protein Rab-7a (dog), GTP binding. As to the kind of experiment: blockers of fluorescent GTP binding to Rab7 – biochemical, wildtype, multiplex bead flow cytometry, dose response (AID 1336; call rule not given here).
In test [5] the target is Ras-related C3 botulinum toxin substrate 1 (Homo sapiens) (UniProt P63000). Put plainly: inhibition of wildtype Rac1 nucleotide loading – biochemical, multiplex bead flow cytometry, dose response (AID 1340;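 active = dose curve with midpoint inside tested range, moderate steepness, plateau gap beyond fit error, low compound glow and bead-link interference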). As to conditions: GST-Rac1 beads, Bodipy-FL-GTP binding; at 100 µM (top of the series) unless noted.
Test [6] concerns the target GTPase HRas (Homo sapiens) (UniProt P01112). As to the kind of experiment: blockade of GTP loading onto mutant Ras – biochemical, activated mutant, multiplex bead flow cytometry, dose response (AID 1341;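 active = dose-response curve with midpoint inside the tested range, moderate steepness, significant amplitude and little compound fluorescence or bead-attachment interference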;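 note: GST-tagged constitutively activated Ras mutant immobilized on beads and multiplexed with other GTPases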).

For part of these data: Results with a measured potency or affinity are listed apart. Activity calls are given as the source filed them.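 Rule for the calls, unless noted: active = fitted half-maximal concentration within 10 nM to 100 µM, steepness 0.5 to 2, significant signal drop, low assay interference; inactive = the rest.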

Sequence of Cell division control protein 42 homolog (Homo sapiens) (P60953 whole entry, looked up): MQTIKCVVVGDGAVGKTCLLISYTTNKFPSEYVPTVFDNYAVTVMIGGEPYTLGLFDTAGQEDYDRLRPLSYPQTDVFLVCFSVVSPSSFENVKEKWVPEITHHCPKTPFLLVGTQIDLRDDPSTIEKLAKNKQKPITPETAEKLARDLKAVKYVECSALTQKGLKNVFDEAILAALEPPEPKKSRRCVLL
Sequence of GTPase HRas (Homo sapiens) (P01112 whole entry, looked up): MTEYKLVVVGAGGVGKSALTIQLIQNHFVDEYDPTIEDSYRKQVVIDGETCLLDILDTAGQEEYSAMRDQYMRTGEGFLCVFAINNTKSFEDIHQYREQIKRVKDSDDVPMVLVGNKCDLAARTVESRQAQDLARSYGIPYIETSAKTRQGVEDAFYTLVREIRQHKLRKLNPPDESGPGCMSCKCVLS

For the compound `Cn1c(=O)c2c(ncn2CC(O)CNc2cccc(Cl)c2)n(C)c1=O` (stereo not given), the outcome in test [1], in test [4] and in test [6] was inactive. For the same compound, the fluorescence, percent of control (lower = inhibition) in test [2] came to 47.1%. Besides, the GTP binding, percent of control in test [3] was found to be 101%. Moreover, the GTP binding signal, raw median fluorescence (lower = inhibition) (MCF (arbitrary fluorescence units)) in test [5] turned out to be 363.

Turning to `COc1ccc(CNCc2sc(C(=O)O)cc2C)cc1OC`, the result in test [1], in test [4] and in test [6] was inactive. For the same compound, the fluorescence, percent of control (lower = inhibition) in test [2] turned out to be 59.2%. The compound further displayed a GTP binding, percent of control in test [3] of 78.1%. This compound also had a GTP binding signal, raw median fluorescence (lower = inhibition) (MCF (arbitrary fluorescence units)) in test [5] of 32.2.

As for `CCOc1cc(C2c3c(-c4ccccc4)n[nH]c3C(=O)N2c2ccc(C(=O)O)cc2)ccc1O` (stereo not given), the outcome in test [1], in test [4] and in test [6] was inactive. For the same compound, the fluorescence, percent of control (lower = inhibition) in test [2] stood at 29%. Further, the GTP binding, percent of control in test [3] amounted to 79.3%. The compound also yielded a GTP binding signal, raw median fluorescence (lower = inhibition) (MCF (arbitrary fluorescence units)) in test [5] of 95.9.

`COc1cc(/C=N/NC(=O)CSc2n[nH]c(=O)[nH]c2=O)cc(OC)c1O`: the compound was classed as inactive in test [1], in test [4] and in test [6]. Also, the fluorescence, percent of control (lower = inhibition) in test [2] was found to be 36%. The compound also returned a GTP binding, percent of control in test [3] of 78.9%. In test [5], this compound displayed a GTP binding signal, raw median fluorescence (lower = inhibition) (MCF (arbitrary fluorescence units)) of 178.

As for `Cn1nnnc1SCc1ccc(C(=O)Nc2nccs2)cc1`, the outcome in test [1], in test [4] and in test [6] was inactive. Further, the fluorescence, percent of control (lower = inhibition) in test [2] is 36.8%. For the same compound, the GTP binding, percent of control in test [3] was determined as 47.9%. Besides, the GTP binding signal, raw median fluorescence (lower = inhibition) (MCF (arbitrary fluorescence units)) in test [5] was 126.

For `Cc1cccc(Nc2nc(NCc3ccco3)c3ccccc3n2)c1`, the result in test [1], in test [4] and in test [6] was inactive. Further, in test [2], the fluorescence, percent of control (lower = inhibition) was determined as 39.2%. In test [3], the GTP binding, percent of control amounted to 54.7%. The same compound showed a GTP binding signal, raw median fluorescence (lower = inhibition) (MCF (arbitrary fluorescence units)) in test [5] of 142.

As to `CSc1nsc(SC)c1NC(=O)OC1CCCCC1`, the outcome in test [1], in test [4] and in test [6] was inactive. In addition, the fluorescence, percent of control (lower = inhibition) in test [2] turned out to be 43%. For the same compound, the GTP binding, percent of control in test [3] was determined as 63.4%. This compound also registered a GTP binding signal, raw median fluorescence (lower = inhibition) (MCF (arbitrary fluorescence units)) in test [5] of 196.

With `O=C(Cn1cnc2c(nnn2Cc2ccccc2F)c1=O)NCC1CCCO1` (stereo not given), the call in test [1], in test [4] and in test [6] was inactive. In test [2], the fluorescence, percent of control (lower = inhibition) was 51.6%. For the same compound, in test [3], the GTP binding, percent of control turned out to be 63.1%. The same compound displayed a GTP binding signal, raw median fluorescence (lower = inhibition) (MCF (arbitrary fluorescence units)) in test [5] of 208.

Consider `O=C(Cn1cnc2cc([N+](=O)[O-])ccc2c1=O)NCc1ccc(Cl)cc1`, for which the call in test [1], in test [4] and in test [6] was inactive. Moreover, the fluorescence, percent of control (lower = inhibition) in test [2] was 34.9%. The compound further displayed a GTP binding, percent of control in test [3] of 82.3%. The compound further showed a GTP binding signal, raw median fluorescence (lower = inhibition) (MCF (arbitrary fluorescence units)) in test [5] of 192.

Regarding `Cc1ccc(C(=O)c2ccccc2C(=O)O)cc1C`, the outcome in test [1], in test [4] and in test [6] was inactive. In addition, the fluorescence, percent of control (lower = inhibition) in test [2] came to 113%. The same compound gave a GTP binding, percent of control in test [3] of 141%. The same compound came in with a GTP binding signal, raw median fluorescence (lower = inhibition) (MCF (arbitrary fluorescence units)) in test [5] of 93.5.

With `Nc1nc(CN2CCN(c3ccccc3F)CC2)nc(N2CCCc3ccccc32)n1`, the compound was called inactive in test [1], in test [4] and in test [6]. Further, the fluorescence, percent of control (lower = inhibition) in test [2] worked out at 28.5%. In addition, the GTP binding, percent of control in test [3] worked out at 69.6%. For the same compound, in test [5], the GTP binding signal, raw median fluorescence (lower = inhibition) (MCF (arbitrary fluorescence units)) was 210.

For the compound `Cc1ccc(Nc2c(F)c(F)c(F)c(F)c2C(=O)O)c(C)c1`, the call in test [1], in test [4] and in test [6] was inactive. The fluorescence, percent of control (lower = inhibition) in test [2] is 92.8%. This compound also registered a GTP binding, percent of control in test [3] of 109%. In addition, in test [5], the GTP binding signal, raw median fluorescence (lower = inhibition) (MCF (arbitrary fluorescence units)) was 75.2.

Regarding `Cc1ccc(/C=N/NC(=O)C2CCN(Cc3ccc(F)cc3Cl)CC2)o1`, the compound was called inactive in test [1], in test [4] and in test [6]. In test [2], the fluorescence, percent of control (lower = inhibition) worked out at 39%. This compound gave a GTP binding, percent of control in test [3] of 82.7%. In test [5], this compound gave a GTP binding signal, raw median fluorescence (lower = inhibition) (MCF (arbitrary fluorescence units)) of 241.

Turning to `CCOC(=O)C1(Cc2ccccc2)CCCN(CCO)C1` (stereo not given), the outcome in test [1], in test [4] and in test [6] was inactive. Also, the fluorescence, percent of control (lower = inhibition) in test [2] turned out to be 37.6%. The GTP binding, percent of control in test [3] was 80.3%. This compound also returned a GTP binding signal, raw median fluorescence (lower = inhibition) (MCF (arbitrary fluorescence units)) in test [5] of 246.

For the compound `COc1ccc(O)c(CN2CCN(CCc3ccccc3)C(CCO)C2)c1` (stereo not given), the compound was classed as inactive in test [1], in test [4] and in test [6]. Moreover, the fluorescence, percent of control (lower = inhibition) in test [2] stood at 37.3%. In test [3], this compound yielded a GTP binding, percent of control of 84.3%. In test [5], the GTP binding signal, raw median fluorescence (lower = inhibition) (MCF (arbitrary fluorescence units)) came to 273.
